PubChem BioAssay (NCI)
Several values for one entry are separate records, joined by “and”; a condition that tells them apart may be missing. Equal values may be shown once. Compounds without any hit were thinned out: in the full panel of roughly 83,000, 20% have a hit.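 96-well plates, one dose, 48 hours. Percent growth reported; active if below 10.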 Activity calls are given as the source filed them.

Key:
Assay in all cases: NCI-60 one-dose screen, 48 h (100 = growth as untreated, 0 = no growth, -100 = all killed)
Conditions in all cases: 10 µM unless noted
[1] = tested on: NCI-H23 lung
[2] = tested on: NCI-H226 lung
[3] = tested on: NCI-H322M lung
[4] = tested on: HOP-62 NSCLC
[5] = tested on: NCI-H460 lung
[6] = tested on: HOP-92 NSCLC
[7] = tested on: NCI-H522 lung
[8] = tested on: A549/ATCC NSCLC
[9] = tested on: 786-0 renal
[10] = tested on: COLO 205 colon
[11] = tested on: DU-145 prostate
[12] = tested on: K-562 leukemia
[13] = tested on: MALME-3M melanoma
[14] = tested on: MDA-MB-231 breast
[15] = tested on: RXF 393 renal
[16] = tested on: SF-268 CNS
[17] = tested on: SF-295 CNS
[18] = tested on: SF-539 CNS
[19] = tested on: UACC-257 melanoma
[20] = tested on: M14 melanoma

Measured: growth

CN(C)c1ccc(C(=C2C=CC(=[N+](C)C)C=C2)c2ccc(N(C)C)cc2)cc1 (tested in a mixture with another compound)
active: [1] -49% | [2] -60% | [3] -27.7% | [4] -34.2% | [5] -75.1% | [6] -66.8% | [7] -47% | [8] -18.2% | [9] -90.4% | [10] -97.7% | [11] -99.4% | [12] -55.3% | [13] -62.7% | [14] -60.9% | [15] -70.1% | [16] -92.2% | [17] -45.1% | [18] -94.2% | [19] -67.4% | [20] -63.2%

CCOC(=O)c1c(C)[nH]c(CO)c1C
inactive: [1] 99.1% | [2] 114% | [3] 94.9% | [4] 93.9% | [5] 110% | [6] 101% | [7] 84.3% | [8] 90.7% | [9] 106% | [11] 101% | [12] 101% | [13] 91.1% | [14] 104% | [15] 134% | [16] 96.7% | [17] 95.1% | [18] 104% | [19] 94.2% | [20] 95.5%

O=[N+]([O-])c1ccc(N=Nc2ccc(O)cc2O)cc1
active: [6] -18.1%
inactive: [1] 55.1% | [2] 60.6% | [3] 84.8% | [4] 93.6% | [5] 66% | [7] 19.5% | [8] 62.6% | [9] 51.3% | [11] 83.2% | [12] 20.6% | [13] 72.5% | [14] 47.4% | [15] 20.6% | [16] 78% | [17] 50.6% | [18] 37.7% | [19] 43.7% | [20] 51.3%

COC(=O)c1nc(=S)[nH]c(C(=O)OC)c1C(=O)c1ccc2ccccc2c1
inactive: [1] 97.9% | [2] 86.9% | [3] 97.7% | [4] 106% | [5] 111% | [6] 101% | [7] 102% | [8] 120% | [9] 114% | [11] 110% | [12] 102% | [13] 94.5% | [14] 90.4% | [15] 99.6% | [16] 102% | [17] 98.6% | [18] 92.5% | [19] 112% | [20] 112%

Cc1ccc2c(ccc3c[n+]4c5ccccc5ccc4n32)c1
active: [2] 7.48% | [4] 0.81% | [5] 1.99% | [6] -11.1% | [7] -33.4% | [8] 4.82% | [12] 6.39% | [13] -45.5% | [16] 1.4% | [17] -1.86% | [18] -3.04% | [19] -36% | [20] 2.99%
inactive: [1] 10.4% | [3] 12.7% | [9] 27.4% | [11] 20.7% | [14] 19.6% | [15] 28.9%

CCOC(=O)/C(=C\c1ccc(-c2ccccc2)cc1)C(C)=O
inactive: [1] 100% | [2] 101% | [3] 97.3% | [4] 110% | [5] 103% | [6] 101% | [7] 87.6% | [8] 111% | [9] 105% | [11] 99.3% | [12] 101% | [13] 87.1% | [14] 112% | [15] 95.6% | [16] 91% | [17] 102% | [18] 98% | [19] 120% | [20] 94.7%

COc1cc(/C=C/C(C)=O)ccc1O
inactive: [1] 96.6% and 94.1% | [2] 95.3% and 111% | [3] 88.4% and 115% | [4] 94.2% and 111% | [5] 102% and 110% | [6] 73.3% | [8] 98.1% and 100% | [9] 121% and 114% | [10] 97.5% and 120% | [11] 105% and 101% | [12] 105% and 98.2% | [13] 90.6% and 137% | [14] 96.4% and 111% | [15] 100% and 121% | [16] 90.3% and 99% | [17] 107% and 114% | [18] 86.1% and 93.9% | [19] 106% and 109% | [20] 99.7% and 101%
